# Experimental data as given in PubChem BioAssay (NCI).
# The panel holds about 79,000 compounds, 15% with a hit somewhere; the sample as a whole holds those more often. A number with no mark means an inactive call. Activity calls are given as the source filed them. No stated cut-off is given here; in the data, active means growth inhibition above about 70%; inactive means the rest.
# Key:
# [1] = NCI Yeast Anticancer Drug Screen. Data for the wt2 strain (AID 169);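 further: 0% = growth of vehicle-treated yeast cultures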; conditions: S. cerevisiae wt2 strain growth inhibition, hits give high values
# How it was run: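 Growth of compound-treated yeast is measured and expressed as inhibition relative to vehicle-only controls.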
# [2] = NCI Yeast Anticancer Drug Screen. Data for the mlh1 strain (AID 171);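 further: 0% = growth of vehicle-treated control cultures of the same strain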; conditions: S. cerevisiae mlh1 strain growth inhibition, hits give high values
# How it was run: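 Test agents were incubated with yeast bearing a defined DNA damage repair or cell cycle control alteration; values are growth inhibition normalised to vehicle-treated cultures.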
# [3] = NCI Yeast Anticancer Drug Screen. Data for the sgs1 strain (AID 173);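 further: 0% = growth of vehicle-only control cultures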; conditions: S. cerevisiae sgs1 mutant, hits give high values
# How it was run: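 Strain with an altered DNA repair or cell cycle pathway exposed to compound. Growth then measured. Value = inhibition versus vehicle control.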
# [4] = NCI Yeast Anticancer Drug Screen. Data for the mlh1 rad18 strain (AID 175); conditions: S. cerevisiae mlh1 rad18 strain growth inhibition, hits give high values
# How it was run: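 A repair-deficient yeast strain is exposed to test compound, and growth is scored relative to vehicle-treated controls.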
# [5] = NCI Yeast Anticancer Drug Screen. Data for the rad18 strain (AID 177); conditions: S. cerevisiae rad18 mutant growth inhibition, hits give high values
# How it was run: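 DNA-repair-defective yeast; compound treatment; growth inhibition scored against vehicle.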
# [6] = NCI Yeast Anticancer Drug Screen. Data for the rad52 strain (AID 147);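 further: 0% = growth of vehicle-treated control cultures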; conditions: S. cerevisiae rad52 mutant growth inhibition, hits give high values
# How it was run: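 Growth of repair-deficient yeast cells was compared between compound-treated and vehicle-treated cultures to give percent inhibition.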
# [7] = NCI Yeast Anticancer Drug Screen. Data for the wt1 strain (AID 149);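 further: 0% = growth of vehicle-treated wt1 cultures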; conditions: S. cerevisiae wt1 strain (SPY 50644) growth inhibition, hits give high values
# How it was run: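 Measured: growth of wt1 yeast under compound versus vehicle treatment, reported as inhibition.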
# [8] = NCI Yeast Anticancer Drug Screen. Data for the rad50EPP+ strain (AID 151);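 further: 0% = growth of vehicle-treated control cultures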; conditions: S. cerevisiae rad50 mutant strain, hits give high values
# How it was run: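 Measured: growth inhibition of rad50EPP+ yeast. Reference: vehicle-treated controls. Screen uses strains with defined genetic alterations in DNA damage repair or cell cycle control.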
# [9] = NCI Yeast Anticancer Drug Screen. Data for the mgt1 strain (AID 153); conditions: S. cerevisiae mgt1 mutant growth inhibition, hits give high values
# How it was run: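 Compounds were applied to mgt1 mutant yeast, and growth was then compared against vehicle-treated control cultures to give percent inhibition.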
# [10] = NCI Yeast Anticancer Drug Screen. Data for the rad50 strain (AID 155);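 further: 0% = growth of vehicle-only cultures of the same strain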; conditions: S. cerevisiae rad50 strain growth inhibition, hits give high values
# How it was run: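 Growth of the mutant yeast was measured after compound exposure and referenced to vehicle-treated cultures.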
# [11] = NCI Yeast Anticancer Drug Screen. Data for the mec2-1 strain (AID 157); conditions: S. cerevisiae mec2-1 strain, hits give high values
# How it was run: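 Compounds were applied to mec2-1 yeast cells. Their growth was then compared with that of vehicle-treated cultures to give growth inhibition.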
# [12] = NCI Yeast Anticancer Drug Screen. Data for the rad14 strain (AID 159);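 further: 0% = growth of vehicle-treated control cultures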; conditions: S. cerevisiae rad14 strain growth inhibition, hits give high values
# How it was run: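 Here, inhibition of yeast growth was measured after compound exposure, using a strain with a genetic defect in DNA damage repair and vehicle-treated cultures as the reference.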
# [13] = NCI Yeast Anticancer Drug Screen. Data for the sgs1 mgt1 strain (AID 161);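 further: 0% = growth of cultures given vehicle only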; conditions: S. cerevisiae sgs1 mgt1 strain, hits give high values
# How it was run: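 Growth of a repair-deficient yeast mutant was monitored after compound treatment and expressed as inhibition relative to vehicle-treated cultures.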
# [14] = NCI Yeast Anticancer Drug Screen. Data for the CLN2oe strain (AID 163);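 further: 0% = growth of vehicle-only control cultures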; conditions: S. cerevisiae CLN2oe strain, hits give high values
# How it was run: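 Cells of an engineered yeast line with disturbed cell-cycle regulation are treated with compound. Inhibition of growth is then calculated relative to the vehicle-treated reference.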
# [15] = NCI Yeast Anticancer Drug Screen. Data for the cln2 rad14 strain (AID 165);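 further: 0% = growth equal to vehicle treated cultures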; conditions: S. cerevisiae cln2 rad14 strain, hits give high values
# How it was run: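 Strain: cln2 rad14 yeast, altered in cell cycle control and DNA damage repair. Read-out: growth inhibition vs vehicle.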
# [16] = NCI Yeast Anticancer Drug Screen. Data for the bub3 strain (AID 167); conditions: S. cerevisiae bub3 mutant strain, hits give high values
# How it was run: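 Whole-cell yeast assay. The mutant strain was incubated with compounds, and growth inhibition was determined by comparison with vehicle-treated cells.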
# [17] = at 5.0 µM (retest, dose inferred, filed as 0.5)
# [18] = at 50.0 µM (retest, dose inferred, filed as 5.0)
structure (smiles),measurement,setting,value
CCOC1(c2cccc([N+](=O)[O-])c2)c2ccccc2Oc2ccccc21,growth inhibition,[1]; at 1.2 µM,1%
same,growth inhibition,[1]; at 3.7 µM,-1%
same,growth inhibition,[1]; at 11.0 µM,1%
same,growth inhibition,[1]; at 33.0 µM,2%
same,growth inhibition,[1]; at 100.0 µM,4%
same,growth inhibition,[2]; at 1.2 µM,-2%
same,growth inhibition,[2]; at 3.7 µM,-2%
same,growth inhibition,[2]; at 11.0 µM,1%
same,growth inhibition,[2]; at 33.0 µM,3%
same,growth inhibition,[2]; at 100.0 µM,10%
same,growth inhibition,[3]; at 1.2 µM,-1%
same,growth inhibition,[3]; at 3.7 µM,1%
same,growth inhibition,[3]; at 11.0 µM,0%
same,growth inhibition,[3]; at 33.0 µM,6%
same,growth inhibition,[3]; at 100.0 µM,16%
same,growth inhibition,[4]; [17],57%
same,growth inhibition,[4]; [18],79% (active)
same,growth inhibition,[4]; at 50.0 µM,62%
same,growth inhibition,[5]; at 1.2 µM,-1%
same,growth inhibition,[5]; at 3.7 µM,1%
same,growth inhibition,[5]; at 11.0 µM,-12%
same,growth inhibition,[5]; at 33.0 µM,-9%
same,growth inhibition,[5]; at 100.0 µM,12%
NC(=O)c1c([N+](=O)[O-])cc(C(F)(F)F)cc1[N+](=O)[O-],growth inhibition,[6]; at 1.2 µM,2%
same,growth inhibition,[6]; at 3.7 µM,1%
same,growth inhibition,[6]; at 11.0 µM,3%
same,growth inhibition,[6]; at 33.0 µM,6%
same,growth inhibition,[6]; at 100.0 µM,7%
same,growth inhibition,[7]; at 1.2 µM,0%
same,growth inhibition,[7]; at 3.7 µM,0%
same,growth inhibition,[7]; at 11.0 µM,0%
same,growth inhibition,[7]; at 33.0 µM,2%
same,growth inhibition,[7]; at 100.0 µM,2%
same,growth inhibition,[8]; at 1.2 µM,1%
same,growth inhibition,[8]; at 3.7 µM,5%
same,growth inhibition,[8]; at 11.0 µM,7%
same,growth inhibition,[8]; at 33.0 µM,16%
same,growth inhibition,[8]; at 100.0 µM,40%
same,growth inhibition,[9]; at 1.2 µM,3%
same,growth inhibition,[9]; at 3.7 µM,5%
same,growth inhibition,[9]; at 11.0 µM,4%
same,growth inhibition,[9]; at 33.0 µM,6%
same,growth inhibition,[9]; at 100.0 µM,6%
same,growth inhibition,[10]; at 1.2 µM,-1%
same,growth inhibition,[10]; at 3.7 µM,0%
same,growth inhibition,[10]; [17],-6%
same,growth inhibition,[10]; at 11.0 µM,-1%
same,growth inhibition,[10]; at 33.0 µM,3%
same,growth inhibition,[10]; [18],-4%
same,growth inhibition,[10]; at 50.0 µM,97.8% (active)
same,growth inhibition,[10]; at 100.0 µM,11%
same,growth inhibition,[11]; at 1.2 µM,0%
same,growth inhibition,[11]; at 3.7 µM,0%
same,growth inhibition,[11]; [17],18%
same,growth inhibition,[11]; at 11.0 µM,0%
same,growth inhibition,[11]; at 33.0 µM,3%
same,growth inhibition,[11]; [18],3%
same,growth inhibition,[11]; at 50.0 µM,97.2% (active)
same,growth inhibition,[11]; at 100.0 µM,10%
same,growth inhibition,[12]; at 1.2 µM,2%
same,growth inhibition,[12]; at 3.7 µM,0%
same,growth inhibition,[12]; at 11.0 µM,0%
same,growth inhibition,[12]; at 33.0 µM,0%
same,growth inhibition,[12]; at 100.0 µM,1%
same,growth inhibition,[13]; [17],5%
same,growth inhibition,[13]; [18],2%
same,growth inhibition,[13]; at 50.0 µM,98.4% (active)
same,growth inhibition,[14]; at 1.2 µM,2%
same,growth inhibition,[14]; at 3.7 µM,-1%
same,growth inhibition,[14]; at 11.0 µM,-4%
same,growth inhibition,[14]; at 33.0 µM,-5%
same,growth inhibition,[14]; at 100.0 µM,-4%
same,growth inhibition,[15]; [17],8%
same,growth inhibition,[15]; [18],22%
same,growth inhibition,[15]; at 50.0 µM,84.3% (active)
same,growth inhibition,[16]; at 1.2 µM,-1%
same,growth inhibition,[16]; at 3.7 µM,-1%
same,growth inhibition,[16]; [17],7%
same,growth inhibition,[16]; at 11.0 µM,0%
same,growth inhibition,[16]; at 33.0 µM,-1%
same,growth inhibition,[16]; [18],23%
same,growth inhibition,[16]; at 50.0 µM,93.1% (active)
same,growth inhibition,[16]; at 100.0 µM,5%
same,growth inhibition,[1]; at 1.2 µM,0%
same,growth inhibition,[1]; at 3.7 µM,1%
same,growth inhibition,[1]; at 11.0 µM,3%
same,growth inhibition,[1]; at 33.0 µM,4%
same,growth inhibition,[1]; at 100.0 µM,8%
same,growth inhibition,[2]; at 1.2 µM,-2%
same,growth inhibition,[2]; at 3.7 µM,2%
same,growth inhibition,[2]; at 11.0 µM,2%
same,growth inhibition,[2]; at 33.0 µM,3%
same,growth inhibition,[2]; at 100.0 µM,8%
same,growth inhibition,[3]; at 1.2 µM,1%
same,growth inhibition,[3]; at 3.7 µM,3%
same,growth inhibition,[3]; at 11.0 µM,5%
same,growth inhibition,[3]; at 33.0 µM,11%
same,growth inhibition,[3]; at 100.0 µM,19%
same,growth inhibition,[4]; [17],55%
same,growth inhibition,[4]; [18],12%
same,growth inhibition,[4]; at 50.0 µM,97.8% (active)
same,growth inhibition,[5]; at 1.2 µM,0%
same,growth inhibition,[5]; at 3.7 µM,2%
same,growth inhibition,[5]; at 11.0 µM,4%
same,growth inhibition,[5]; at 33.0 µM,6%
same,growth inhibition,[5]; at 100.0 µM,16%
